Measurements taken from PubChem BioAssay (NCI).
The panel holds about 83,000 compounds, 20% with a hit somewhere; the sample as a whole holds those more often.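 Plates (96-well) were seeded with cells, treated with compound at one concentration, and incubated for 48 hours before percent growth was determined.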 A number with no mark means an inactive call. Calls of active or inactive are those of the source. Rule for the calls: active = growth percent below 10; inactive = the rest.

Tests used:
Assay in all cases: NCI-60 one-dose screen, 48 h (100 = growth as untreated, 0 = no growth, -100 = all killed)
[1] = system: NCI-H23 lung; conditions: 10 µM unless noted
[2] = system: NCI-H226 lung; conditions: 10 µM unless noted
[3] = system: NCI-H322M lung; conditions: 10 µM unless noted
[4] = system: HOP-92 NSCLC; conditions: 10 µM
[5] = system: NCI-H522 lung; conditions: 10 µM
[6] = system: A549/ATCC NSCLC; conditions: 10 µM unless noted
[7] = system: 786-0 renal; conditions: 10 µM unless noted
[8] = system: COLO 205 colon; conditions: 10 µM unless noted
[9] = system: NCI-H460 lung; conditions: 10 µM unless noted
[10] = system: HOP-62 NSCLC; conditions: 10 µM unless noted

| Structure (SMILES) | growth [1] [%] | growth [2] | growth [3] | growth [4] | growth [5] | growth [6] | growth [7] | growth [8] | growth [9] | growth [10] |
| --- | --- | --- | --- | --- | --- | --- | --- | --- | --- | --- |
| CC(=O)OCC1O[C@@H](OC(C)=O)[C@@H](NC(=O)NS(=O)(=O)c2ccccc2)C(OC(C)=O)[C@@H]1OC(C)=O (some centres not stated) | 113 | 99.7% | 98.7% | 97.9% | 96% | 106% | 98.3% | 120% | – | – |
| Cn1c2c(cc(S(=O)(=O)c3ccccc3)c1=O)CCc1c-2cnn1-c1ccc(Cl)cc1 | 69.7 | -14.8% (active) | 38.9% | -34.2% (active) | -11.3% (active) | 8.48% (active) | – | 77.5% | – | – |
| CC(=O)/C(=C/c1ccc(-c2ccccc2)cc1)C(=O)c1ccccc1 | 91.6 | 83.1% | 100% | – | 61.7% | 76.4% | 92% | 93.6% | 99.8% | – |
| CCOC(=O)C1=NN(c2ccccc2)C2=NC(=O)/C(=C\c3cn(-c4ccccc4)nc3-c3cc4ccccc4o3)C(=O)N12 | 95.4 | 84.7% | 89.6% | – | 89.5% | 96.8% | 99.9% | 109% | 97% | – |
| CC1(C)NCCC[C@]2(C)[C@H]3CC=C4[C@@H]5C[C@](C)(COC(=O)c6ccccc6C(=O)O)CC[C@]5(C)CC[C@@]4(C)[C@]3(C)CC[C@@H]12 | – | 86.5% | 91% | 54.9% | 79% | 56.7% | 65.2% | – | 29.7% | – |
| CC(O)C(N)=O (configuration not stated) | – | 102% | 108% | 101% | 102% | 109% | 98.8% | 104% | 105% | – |
| CC(C)CSc1nc(-c2ccc(F)cc2)c(C#N)c(N2CCCCC2)n1 | – | 90.5% | 94% | 97.5% | 82.6% | 86.6% | 90.8% | – | – | 110% |
| Oc1ccccc1\C=N/N=C/C=C/c1ccccc1 | – | 103% | 98.6% | – | 87.4% | 105% | 111% | 108% | 99% | – |
| COc1cc2c(/C=C3\C(=O)Nc4ccc(Br)cc43)c(Cl)n(C)c2cc1C | – | 45.1% | 17.2% | -4.95% (active) | -3.92% (active) | 24% | -17.3% (active) | 6.03% (active) | – | – |
| CCC(C)C1NC(=O)C(CC(C)C)NC(=O)C(C)NC(=O)C(C(C)C)NC(=O)C(CCCCN)NC(=O)C(CC(C)C)NC(=O)C(C(C)C)NC(=O)[C@H](C)NC(=O)C(C(C)CC)NC(=O)C(CCCN=C(N)N)NC(=O)C(CCCCN)NC(=O)C(CCCN=C(N)N)NC(=O)C(CCCCN)NC(=O)C([C@H](C)CC)NC(=O)C(CCCCN)NC1=O (some centres not stated) | – | 44.9% | 64.9% | – | -5.53% (active) | 22.3% | 10.5% | -73% (active) | 4.91% (active) | – |
| O=C1NCCN1/N=C/c1c(Cl)nc2n1CCS2 | – | 151% | 94.6% | 51.3% | 34.3% | 113% | 90% | 133% | 111% | – |
| CC(C)(CNC1CCCCC1)OC(=O)c1ccccc1 | – | 97.8% | 103% | – | – | 108% | 100% | 104% | 106% | 102% |
| CC([C@H]1CCC2C3CCC4C[C@@H](N)CC[C@]4(C)C3CC[C@@]21C)N(C)C (some centres not stated) | – | 112% | 77.3% | 53.1% | 102% | 86.1% | 71.7% | 6.07% (active) | – | 104% |
| CCCCCCCCCCCCCCCCCC(=O)Nc1ccc(O)cc1 | – | 102% | 97% | – | – | – | 79% | 93% | 100% | 91.4% |
| COc1cc(CNC(=O)CCCC/C=C/C(C)C)ccc1OCc1nnc(Nc2ccccc2F)o1 | – | 64.5% | 86.1% | 56.4% | 60.3% | 105% | 12% | 104% | 80.3% | – |
| COc1cc(-c2nn(-c3ccc(NC(=O)Nc4ccc(Cl)c(Cl)c4)cc3)cc2-c2ccncc2)ccc1Cl | – | 52.6% | 68.4% | – | – | 25.8% | 4.3% (active) | 20.1% | 7.14% (active) | 47.5% |
| COC1=CC(c2ccc[nH]2)=N/C1=C\c1[nH]c(C)c(C(=O)CCCCC(=O)NC(C)(C)C)c1C | – | 37.3% | 45.7% | 3% (active) | -28.1% (active) | 11.4% | – | – | 5.36% (active) | – |

| Structure (SMILES) | growth [1] [%] | growth [2] | growth [3] | growth [4] | growth [5] | growth [6] | growth [7] | growth [8] | growth [9] | growth [10] |
| --- | --- | --- | --- | --- | --- | --- | --- | --- | --- | --- |
| O=C(/C=C/c1ccc(Cl)cc1)c1ccc(Cl)cc1 | – | 100% | 91.3% | – | – | 95.5% | 83.4% | 113% | – | 102% |
| C=CCC(CCC(CC=C)C(=O)OCC)C(=O)OCC (configuration not stated) | – | 104% | 83.3% | – | – | 106% | 98.5% | 110% | 105% | 103% |
| NNC(=O)CNc1ccc2ccccc2c1 | – | 109% | 115% | 70.4% | 98.5% | 115% | 105% | 109% | 113% | – |
| Cc1cc2cn3c4ccc(O)cc4[nH]c(=O)c3c2cc1C | – | 54.3% | -8.89% (active) | – | – | 3.2% (active) | 19.1% | -63.3% (active) | -81.9% (active) | 11.7% |
| O=C(Oc1ccccc1)c1ccccc1Cl | – | 106% | 104% | 90.1% | 121% | 99.9% | 101% | 104% | 103% | – |
| COC(=O)c1ccc2[nH]c(O)c(C(=Nc3ccc(N(C)C(=O)CN4CCN(C)CC4)cc3)c3ccc(CCO)cc3)c2c1 | – | 57% | 66.5% | – | 33.3% | 95.4% | 44.2% | 18.1% | 74.6% | – |
| CCCC[N+](C)(N)CCCC | – | 105% | 103% | – | – | 103% | 97.1% | 122% | 102% | 97.6% |
| COc1cc(OC)cc(-c2ccc(-c3ccc(C(=N)N)cc3)s2)c1 | – | -67.5% (active) | -89.3% (active) | – | -58.2% (active) | -41.5% (active) | -60.2% (active) | – | -88.5% (active) | – |
| N#CCc1ncc(-c2ccc(C(F)(F)F)cc2)c(NC2CCCCCC2)n1 | – | 55.3% [100 µM] | 68.1% [100 µM] | – | – | 21.1% [100 µM] | 28.6% [100 µM] | 18.7% [100 µM] | 8.28% [100 µM] (active) | 71.7% [100 µM] |
| CC1(C)NC(=S)NC1=O | – | 99.6% | 107% | 101% | 116% | 98% | 100% | 108% | – | 104% |
| COc1ccc(Cn2cc3c(c2-c2ccc(OC)cc2)CCc2cnoc2-3)cc1 | – | 9.5% (active) | 43.5% | 55.2% | 11.1% | 22% | 30.3% | -32.4% (active) | 0.836% (active) | – |
| CCCCCCCCCCC1OC(C)CC(C)O1 (configuration not stated) | – | 102% | 102% | – | – | 98.7% | 93.4% | 105% | 106% | 99.8% |
| CCC(C)(C)c1ccc(OCCCCCCN2CCN(c3ccc(C)c(Cl)c3)CC2)cc1 | – | 73.7% | 88.3% | 82.6% | 84.6% | 97% | 95.7% | 91.4% | – | 98.3% |
| COC(=O)CC(=O)C(=O)OC | – | 97.7% | 107% | – | – | 104% | 95.2% | 114% | 104% | 103% |
| COC(=O)/C=C/c1cc(O)c2oc(-c3ccc(O)c(O)c3)c(C(=O)OC)c2c1 | – | 18.2% | 48.7% | 56.1% | -0.902% (active) | 57.2% | 44.2% | – | 29.1% | – |
| O=C(/C=C\c1ccc(NCc2ccc(C(=O)O)cc2)cc1)CCl | – | 111% | 97% | 99.7% | -78.1% (active) | 100% | 90.4% | 78.6% | – | 75.1% |
| COc1ccc2c(N)ncc(C#Cc3cc(C(=O)Nc4ccc(CN5CCN(C)CC5)c(C(F)(F)F)c4)cnc3C)c2c1 | – | 55% | 31.6% | 1.06% (active) | -38.3% (active) | -68.6% (active) | -55.6% (active) | – | – | 45.3% |
